Only some compounds are listed: those with a hit (about 5.4% of all), similar ones and a draw of the others.
VP16 counter: Gal4-VP16 reporter inhibition counter-screen; hit rate 3.5% among 310,000; Drosophila S2 Gal4-VP16 UAS-luciferase, luminescence, 20 h; Potency, µM (top dose mostly 53.6 µM), inactives show at the highest dose activity, negative = inhibition, most hits filed as inhibitors;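 further: Gal4-VP16 expression switched on by copper sulfate through the metallothionein promoter; potency means the concentration at half of the fitted maximal effect; on the % scale 0 is the no-effect control and ±100 the full control effect; nearly all actives have a fitted effect of over 50% in size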
p53 reactivation: re-activators of mutant p53 | H1299 p53-A138V BP100-luciferase reporter, luminescence, 24 h | Potency, µM (doses to about 92.2 µM), for the others: at the highest dose activity change, positive = activation, most hits filed as activators | hit rate 0.063% among 320,000; further: potency means the concentration at half of the fitted maximal effect; % of control where 0% means no effect; nearly all actives have a fitted effect of over 45% in size
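H1299 (p53-null), stable ts p53-A138V + BP100-Luc; 1000 cells/well, Opti-MEM/10% FBS; cpd 4 pt, 1:5; 24 h, 37 deg C, 5% CO2; detection reagent 10 min RT; luminescence.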
CtBP-E1A blk: inhibitors of CtBP/E1A interaction; hit rate 0.49% among 340,000; activity change, % (test concentration not listed); AlphaScreen GST-E1A/His-CtBP binding, 1536-well; stronger effect = lower value; in the data active means activity change below about -65%; inconclusive means mostly about -30% to -63%; further: on the % scale 0 is the no-effect control and ±100 the full control effect
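AlphaScreen with 125 nM GST-E1A and 125 nM His-CtBP (5X stocks) in Tris pH 8.0, 300 mM NaCl, BSA, Tween 20, TCEP. Compounds preincubated 2 h at 37 deg C, then glutathione donor/nickel acceptor beads added for 1 h at 37 deg C in dark.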
RORgamma inh: ROR gamma (mouse) transcription inhibition | P51450 | Drosophila S2 Gal4-RORgamma UAS-luciferase reporter, 20 h | Potency, µM (series often up to 53.6 µM), without a hit: at the top dose activity change, negative = inhibition, usual class: inhibitors | hit rate 5.4% among 310,000; further: potency means the concentration at half of the fitted maximal effect; on the % scale 0 is the no-effect control and ±100 the full control effect; nearly all actives have a fitted effect of over 60% in size
Target sequence (P51450 whole entry, looked up, the tested form may be a part): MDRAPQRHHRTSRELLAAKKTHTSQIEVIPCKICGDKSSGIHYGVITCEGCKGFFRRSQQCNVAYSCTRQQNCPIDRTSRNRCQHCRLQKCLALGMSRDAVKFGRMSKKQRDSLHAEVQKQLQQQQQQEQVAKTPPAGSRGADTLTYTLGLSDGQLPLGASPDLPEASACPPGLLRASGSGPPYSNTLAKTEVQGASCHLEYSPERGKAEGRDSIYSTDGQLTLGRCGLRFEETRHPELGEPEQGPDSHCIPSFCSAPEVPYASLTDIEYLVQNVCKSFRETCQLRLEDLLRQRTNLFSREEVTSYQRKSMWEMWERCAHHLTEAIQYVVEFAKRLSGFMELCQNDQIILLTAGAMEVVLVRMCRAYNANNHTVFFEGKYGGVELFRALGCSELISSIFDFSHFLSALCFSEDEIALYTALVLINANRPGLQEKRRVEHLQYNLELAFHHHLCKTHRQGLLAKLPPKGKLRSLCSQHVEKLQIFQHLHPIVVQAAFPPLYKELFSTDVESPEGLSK
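Read-out: Photinus luciferase luminescence; inhibitors lower reporter signal. Insect Schneider cells with Gal4-ROR gamma fusion under metallothionein promoter, UAS reporter; 700 uM final copper sulfate induction, 20 hr, ambient temperature.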
Six1-Eya2 inh: inhibitors of human Six1/Eya2 interaction; Q15475+O00167; AlphaScreen GST-Six1/His-Eya2 binding, biochemical; stronger effect = lower value; activity change, % (no concentration beside the values); hit rate 0.56% among 360,000; AID 651725; in the data active means activity change below about -65%; inconclusive means mostly about -30% to -63%; further: on the % scale 0 is the no-effect control and ±100 the full control effect
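Homogeneous AlphaScreen proximity assay pairing GST-Six1 with His-tagged Eya2 (added as 5X mix: 250 nM and 500 nM) in 50 mM Tris pH 8.0, 300 mM NaCl, 1 mM TCEP. Glutathione donor and nickel acceptor beads; 1 h, 37 °C, dark.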
Numbers without * were called inactive; ? = inconclusive; nt = no result shown; ! = a repeat was not active; [ ] = dose if it differs, or a comment. Unless noted, the call rests on the fitted dose curve; in most records, active means well fitted curve in the direction sought with a large enough effect; inconclusive means small, poorly fitted or top-dose-only effect, or another doubt; inactive means no such curve, though single readings can be large; an effect the other way counts as inactive or inconclusive.

SMILES | VP16 counter | p53 reactivation | CtBP-E1A blk | RORgamma inh | Six1-Eya2 inh
CCOc1ccc2nc(NC(=O)COC)sc2c1 | ? | ? | -6 | -26% | -1
CCOC1CC(C)(C)NC(=S)N1 (configuration not stated) | -3% | -4% | 4 | -21% | 1
COc1cc(NC(=O)c2cc3ccccc3cc2O)c(OC)cc1Cl | -80% | 4% | nt | ? | 0
O=C(CSC1=NNC(c2ccccn2)S1)Nc1ccccc1 (configuration not stated) | 2.5µM* | 15% | -94* | 1µM* | -94*
COc1cccc(/C=N/Nc2nc3ccccc3n3cnnc23)c1O | ? | 32µM* | -93* | ? | -87*
O=c1c2ccccc2[nH]c(=S)n1CCCN1CCN(c2ccccc2F)CC1 | 8.9µM* | 1% | nt | 3.5µM* | 21
CCNC(=S)NNC(=O)c1cc(CC(C)C)nc2ccccc12 | ? | -4% | 2 | 0.4µM* | 1
COc1ccc(O[C@H]2C=C[C@@H](c3ccccc3)O[C@H]2CO/N=C\C[C@@H]2C=C[C@H](OC(C)=O)[C@H](COC(C)=O)O2)cc1 | 3%[10 µM] | nt | nt | 0%[10 µM] | nt
Cn1nnnc1SCC(=O)Nc1nc(-c2ccccc2)c(-c2ccccc2)o1 | ? | -4% | -3 | 10µM* | -9
COc1ccc(-c2cc(C(=O)N3CCCC3)no2)cc1 | 10µM* | 15% | -16 | 4µM* | -3
CCCCNC(=O)C1(C)CCCCN1C(=O)c1c(F)ccc(C)c1F (configuration not stated) | nt | nt | 13 | nt | 8
CCCCN(C(=O)CSc1nncn1-c1ccccc1)c1c(N)n(Cc2ccccc2)c(=O)[nH]c1=O | 2% | 1% | nt | 6% | -2
Cc1ccc(NC(=O)CCl)cc1S(=O)(=O)N1CCCCCC1 | ? | -10% | -14 | 11µM* | -1
CNCCCC12CCC(c3ccccc31)c1ccccc12 | ? | -7% | -7 | 10µM*! | -3
CCOC(=O)C1(CCc2ccccc2)CCN(C(=O)CN2CCOC2=O)CC1 | 4% | 9% | 8 | 21% | -2
CC1CCC2=C1C[C@H](C(C)(C)O)CC[C@@H]2C (some centres not stated) | 3% | nt | nt | 21% | nt
O=C(N/N=C/c1cccs1)c1ccc(NC(=O)c2ccccc2Cl)cc1 | ? | -1% | 2 | 10µM* | 25
NC(=S)N=Nc1c(O)n(Cc2ccc(F)cc2)c2ccccc12 | 1.3µM* | -15% | 3 | 1.3µM* | -5
CN1c2ccccc2C(=O)N2CCc3c([nH]c4ccccc34)C21 (configuration not stated) | -19% | nt | nt | 13% | nt
CN1CCN(c2ncc3nc(-c4cccs4)c(=O)n(Cc4cccs4)c3n2)CC1 | ? | nt | nt | 13µM* | nt
N#Cc1nc(NCC(F)F)nc(Nc2cc(F)cc(F)c2)n1 | nt | -46% | nt | nt | nt
Cc1[nH]n(C(N)=S)c(=O)c1N=Nc1cc(C(F)(F)F)ccc1Cl | ? | 6% | -16 | 0.56µM* | -21
CC(NC(=S)Nc1ccccc1C(F)(F)F)C1CC2CCC1C2 (configuration not stated) | 10µM* | 2% | 7 | 3.2µM* | -2
CCc1ccc(-n2c(C)cc(/C=N/NC(=O)OC)c2C)cc1 | -1% | 1% | nt | 11% | -16
O=C(CN1CCSCC1)N/N=C/c1cccc(Cl)c1 | -5% | -5% | nt | -12% | -3
SMILES | VP16 counter | p53 reactivation | CtBP-E1A blk | RORgamma inh | Six1-Eya2 inh
Cc1ccc2c(c1)c1ccc3c(c1n2C)C(=O)C=CC3=O | 11µM* | -14% | ? | 11µM* | ?
CN1CCN(c2nc(-c3ccc4c(c3)OCO4)nc3ccccc23)CC1 | -4% | nt | nt | -20% | nt
CC(=O)Nc1ccc(S(=O)(=O)N(C)Cc2ccccc2)cc1 | 25% | 0% | 1 | ? | -1
N#Cc1cccc(CS(=O)(=O)c2nc3ccccc3s2)c1 | -4% | nt | nt | -35% | nt
COc1ccc(CCN2C(=O)C3C4C=CC(C3C2=O)C2C(=O)N(CCc3ccc(OC)c(OC)c3)C(=O)C42)cc1OC (configuration not stated) | 8.9µM* | 1% | 3 | 0% | 1
Cn1c(=O)c(-c2ccccc2)nc2cnc(OCc3ccccc3)nc21 | -16% | nt | nt | 8% | nt
Cc1nn2c(NCc3ccccn3)cc(C(C)(C)C)nc2c1-c1ccccc1 | 2.2µM* | 4% | -24 | 0.25µM* | 6
COc1ccc(C2=NS(=O)(=O)N(C)C(C(=O)Nc3ccc(C(C)=O)cc3)=C2)cc1OC | 16µM* | 14% | -6 | 14% | -13
O=C(c1ccccc1F)N(Cc1nc2ccccc2c(=O)[nH]1)C1CCCC1 | 7.9µM* | 0% | nt | 2.8µM* | -7
O=c1[nH][nH]c(=S)n1C1CCCCC1 | ? | -4% | 1 | 11µM* | 4
CCCCCCc1cc2cc(C(=O)Nc3ccccc3)c(=O)oc2cc1O | 4.5µM* | 17% | 5 | ? | 9
Cc1nc2cc(NC(=O)Nc3nccs3)ccc2n1C | 10µM* | ? | 4 | ? | 0
COc1cc(C(=O)NCCc2nc3ccccc3n2C)cc(OC)c1OC | -2% | -6% | 1 | -31% | 4
COc1ccc2nc(/N=C\N(C)C)sc2c1 | -6% | ? | 0 | -4% | 3
S=C(NCC1CCCO1)Nc1cccc(Cl)c1 (configuration not stated) | 20µM* | 0% | 10 | 16µM* | 3
Cn1cc(CNCc2ccc(OC(F)(F)F)cc2)c(-c2ccc3c(c2)OCCO3)n1 | 3.5µM* | 0% | -1 | 10µM* | -3
CCn1c(CSCc2ccc(Cl)cc2)n[nH]c1=S | 7.1µM* | 0% | -24 | 2.2µM* | -3
COc1cccc(/C=N/NC(=O)c2cc3cc([N+](=O)[O-])ccc3s2)c1O | 2.5µM* | -29% | ? | 1.4µM* | ?
Cc1ccc2c(c1)c(N=O)c(O)n2Cc1ccc(Cl)cc1 | ? | -4% | 1 | ? | -1
Cc1cccc(C)c1NC(=S)N1CCC(c2ccccc2)C1 (configuration not stated) | 35µM* | 3% | -5 | 16µM* | 2
C#CCNC(=O)C[C@@H]1C[C@@]2(C(=O)OC)CCCCC=C2N(Cc2ccccc2)C1=O | nt | nt | 6 | nt | -4
CC(C)CN1C(=O)C(=O)N(CC(=O)c2ccc3c(c2)CCCC3)C1=O | nt | 10% | 18 | nt | 1
O=C(CC12CC3CC(C1)CC(CC(=O)N1CCCC1)(C3)C2)N1CCCC1 | 3% | 3% | 0 | -7% | 5
COc1cccc(CNC(=O)CSc2ccc(-c3ccccn3)nn2)c1 | -2% | 4% | -74* | -18% | -65*
Cc1ccc(NC(=O)c2nc[nH]c2C(=O)N2CCC(C)CC2)cc1 | ? | -1% | 2 | 8.9µM* | 33
O=C(Nc1nc(N2C(=O)c3ccccc3C2=O)n(-c2ccccc2)n1)c1ccccc1 | 5% | ? | 1 | -42% | ?
